C_diff_growth – C. difficile growth inhibitors, primary screen, HTS; Clostridium difficile clinical isolate growth, OD600, 24 h; active compounds read low; 0.25% of 86,000 active; AID 1259249, 2017; growth activity, negative = inhibition, % at 16 µg/mL (by protocol);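 active = mean growth activity at or below -80% and every replicate also at or below -80%; inconclusive = mean at or below -80% but some replicate above -80%; inactive = mean growth activity above -80%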
Pf_Dd2_growth – P. falciparum Dd2 growth inhibitors, primary screen, SYBR Green fluorescence, single dose replicates | activity change, % at 10 µM | 2.3% of 94,000 active | 72 h; active compounds read low; in the data active = activity change below about -80%; inconclusive = no clear call, values can overlap the other calls
T_cruzi_growth-1 – T. cruzi intracellular proliferation inhibitors, primary screen, cell-based, beta-gal Tulahuen parasites, NIH3T3 host, luminescence | T. cruzi beta-gal in NIH3T3, GalScreen luminescence, 90 h | inhibition, % at 8.34 µM | 5.9% of 77,000 active;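 active = mean inhibition above about 93%, with at least 55% of replicates each passing it, limit read from the data, passing the limit was not always enough; inconclusive = only one of those two conditions holds; inactive = neither condition holds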
T_cruzi_growth-2 – T. cruzi intracellular proliferation inhibitors, confirmation, cell-based, NIH3T3 host, beta-gal parasite, luminescence, cherry-pick. shares compounds with T_cruzi_growth-1. T. cruzi beta-gal in NIH3T3, GalScreen luminescence, 90 h. inhibition, % at 8.35 µM. 72% of 5,600 active;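 active = mean replicate inhibition above about 95% and at least 55% of replicates individually reaching it, limit read from the data; inconclusive = only one of the two criteria is met; inactive = neither criterion is met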
T_cruzi_growth-3 – inhibitors of intracellular T. cruzi replication, confirmation, NIH3T3 host cells, beta-gal parasites, cherry-pick, set 2 | shares compounds with T_cruzi_growth-1 | T. cruzi beta-gal in NIH3T3, GalScreen luminescence, 90 h | AID 651740, 2012 | inhibition, % at 2.09 µM | 21% of 5,600 active;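 active = mean inhibition above about 95%, with at least 55% of replicates also reaching it, limit read from the data; inconclusive = meets just one of the two conditions; inactive = meets neither condition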
NIH3T3_tox – cytotoxicity in mouse NIH/3T3 fibroblasts, confirmation, cytotoxicity control for T. cruzi proliferation inhibitor project, cell-based, cherry-pick, single point. shares compounds with T_cruzi_growth-1. NIH/3T3 viability, CellTiter-Glo ATP luminescence, 90 h. cytotoxicity (signal decrease), % at 8.35 µM. 14% of 5,600 active. AID 651742, 2012;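 active = mean signal decrease across replicates above about 35% based on untreated-well scatter, with enough replicates individually passing, limit read from the data; inconclusive = no rule stated though some were filed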
NIH3T3_tox_2 – NIH/3T3 fibroblast cytotoxicity, confirmation, cytotoxicity control, cell-based, cherry-pick, single point, set 2 | shares compounds with T_cruzi_growth-1 | NIH/3T3 viability, CellTiter-Glo ATP luminescence, 90 h | inhibition, % at 24.9 µM | 56% of 5,600 active | AID 651744, 2012;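 active = mean loss of cell viability signal at or above a set limit, and enough replicates individually reaching it; inconclusive = meets only the mean limit or only the replicate share; inactive = meets neither condition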
Hits are given with their value; n = inactive; u = inconclusive; x = not tested or not shown. The list is not random: actives were taken first. Their share in the collection is about 6.8%.

SMILES C_diff_growth Pf_Dd2_growth T_cruzi_growth-1 T_cruzi_growth-2 T_cruzi_growth-3 NIH3T3_tox NIH3T3_tox_2
COc1ccc(-c2ccccc2[C@@H]2[C@@H](CO)N(C(=O)NC3CCCC3)[C@H]2C#N)cc1 n n x x x x x
C[C@@H]1CCCCO[C@@H](CN(C)C(=O)Nc2cccc3ccccc23)[C@H](C)CN([C@@H](C)CO)C(=O)c2cc(NS(=O)(=O)c3ccc(F)cc3)ccc2O1 n n 105 101 n n n
NCC[C@H]1CC[C@@H](NC(=O)C2CC2)[C@@H](CO)O1 n n x x x x x
C[C@@H]1CN([C@@H](C)CO)C(=O)c2cc(NS(=O)(=O)c3ccc(F)cc3)ccc2O[C@H]1CN(C)Cc1ccc(-c2ccccc2)cc1 n n u 106.5 n n 103.5
CN1CCN(C(=O)C[C@@H]2C[C@H]3c4cc(NC(=O)Nc5ccc(F)cc5)ccc4O[C@H]3[C@@H](CO)O2)CC1 n n n x x x x
COc1ccc(C#Cc2ccc([C@@H]3[C@@H](CO)N4C(=O)CN(C(=O)c5ccccc5)C[C@@H]34)cc2)cc1 n n x x x x x
C[C@@H]1CN([C@H](C)CO)C(=O)c2ccccc2-c2ccccc2CO[C@H]1CN(C)C(=O)Nc1ccnc(N2CCOCC2)c1 n n u 96 n n n
CCCN(C)C[C@H]1Oc2cc(C#Cc3ccccc3F)ccc2S(=O)(=O)N([C@H](C)CO)C[C@@H]1C n n n x x x x
Cc1noc(C)c1S(=O)(=O)N(C)C[C@@H]1Oc2ccc(NC(=O)C3CC3)cc2CC(=O)N([C@@H](C)CO)C[C@H]1C n n n x x x x
C[C@@H]1CN([C@H](C)CO)C(=O)c2cccc(NS(=O)(=O)c3cn(C)cn3)c2O[C@@H]1CN(C)C(=O)Nc1ccc(C(F)(F)F)cc1 n n n x x x x
O=C(Nc1nccs1)[C@H]1[C@H](CO)[C@H]2Cn3c(ccc(-c4cncnc4)c3=O)[C@H]2N1CC1CCCC1 n x n x x x x
N#C[C@H]1N[C@H](CO)[C@@H]1c1ccc(C#CC2CCCC2)cc1 n n n x x x x
O=C(C[C@@H]1CC[C@@H]2[C@H](COC[C@H](O)CN2C(=O)Nc2ccc(Cl)cc2)O1)NCCc1ccncc1 n n 98.7 99.2 n n n
C[C@H]1CN([C@@H](C)CO)S(=O)(=O)c2ccc(C3=CCCC3)cc2O[C@@H]1CN(C)C(=O)C1CCC1 n n n x x x x
C[C@H]1CN([C@@H](C)CO)S(=O)(=O)c2ccc(C#CCN(C)C)cc2O[C@@H]1CN(C)C(=O)C1CC1 n n 110.5 108.7 99.1 n n
C[C@@H]1CCCCO[C@@H](CN(C)Cc2ccc(C(F)(F)F)cc2)[C@H](C)CN([C@H](C)CO)C(=O)c2cc(NC(=O)Nc3ccc4c(c3)OCO4)ccc2O1 x n n x x x x
C[C@@H]1CN([C@H](C)CO)C(=O)c2cc(NC(=O)c3ccccc3)ccc2O[C@@H](C)CCCCO[C@@H]1CN(C)Cc1ccccc1 n n u 108 n n 35
COCC#Cc1ccc2c(c1)O[C@@H](CN(C)C(=O)CC1CC1)[C@@H](C)CN([C@@H](C)CO)S2(=O)=O n n n x x x x
O=S(=O)(c1ccc(F)cc1)N1CCCCN2[C@@H](CO)[C@H](c3ccc(-c4ccccc4F)cc3)[C@@H]2C1 n n 106.3 n n 77.5 100.4
C[C@H](CO)N1C[C@H](C)[C@@H](CN(C)Cc2ccc(C(=O)O)cc2)OCCCC[C@H](C)Oc2ccc(NC(=O)CCCN(C)C)cc2C1=O n n x x x x x
COc1ccc(S(=O)(=O)N(C)C[C@@H]2Oc3ccc(N(C)C)cc3C(=O)N([C@H](C)CO)C[C@@H]2C)cc1 n n n x x x x
O=C(C[C@@H]1CC[C@H]2[C@@H](COC[C@H](O)CN2Cc2ccc3c(c2)OCO3)O1)Nc1ccccc1 x n n x x x x
CN1C(=O)c2cc(NC(=O)NCc3ccccc3)ccc2OC[C@@H]2O[C@@H](CC(=O)O)CC[C@@H]21 n n n x x x x
COc1ccc(C#Cc2ccc([C@H]3[C@H]4CN(C(=O)Nc5ccccc5)CCCCN4[C@H]3CO)cc2)cc1 n n 119 108 n n n
O=C(c1ccccn1)N1CC(=O)N2[C@H](CO)[C@@H](c3ccc(C#CCc4ccccc4)cc3)[C@@H]2C1 n u x x x x x
CCCNC(=O)C[C@@H]1CC[C@H]2[C@@H](COC[C@H](O)CN2C(=O)Nc2c(C)noc2C)O1 n n n x x x x
C[C@H]1CN([C@@H](C)CO)C(=O)c2c(c3ccccc3n2C)-c2ccccc2CO[C@@H]1CN(C)C(=O)c1ccc(F)cc1 x n n x x x x
C[C@H](CO)N1C[C@H](C)[C@H](CN(C)C(=O)Nc2ccc(C(F)(F)F)cc2)OCCCC[C@H](C)Oc2ccc(N(C)C)cc2C1=O n n 100.9 105.8 n n 39.5
CCCNC(=O)N[C@H]1CC[C@H](CCn2cc(-c3cccc(F)c3)nn2)O[C@H]1CO x n n x x x x
CC(C)CC#Cc1cnc2c(c1)C(=O)N([C@@H](C)CO)C[C@H](C)[C@@H](CN(C)S(=O)(=O)c1ccccc1)O2 n n u 102 n n u
